The values below come from PubChem BioAssay (EPA / NIEHS).

SMILES strings stand for the structures. Where “and” joins values, the source holds several entries; their conditions need not be identical. Equal values may be shown once. Records with an inconclusive call do not appear. Calls of active or inactive are those of the source. The calls were made as follows: active = hit-call score of the fitted dose curve at least 0.9, where 1 is the maximum; inconclusive = response in the unintended direction; inactive = score below 0.9.

As a reminder, the AC50 is the concentration at which the activity in the assay is half-maximal.

The target of assay [1] is Cellular tumor antigen p53 (Homo sapiens) (UniProt P04637). Nature of the assay: TOX21_p53_BLA_p2_ratio: Tox21 HCT-116 p53 Agonism Beta-lactamase Assay, Ratio, Phase 2 (AID 2283592). The procedure, abridged:
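Cleaved-to-uncleaved substrate ratio (460 vs 530 nm) measured in HCT116 cells with an inducible beta-lactamase reporter linked to p53 activity. Compounds incubated 16 h at 37C before 2 h room-temperature CCF4-AM loading.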

Assay [2] can be described thus: TOX21_p53_BLA_p3_viability: Viability Assessment in the Tox21 HCT-116 p53 Agonism Beta-lactamase Assay, Phase 3 (AID 2283593).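 Also: cells exposed to compound for 16 h before reading.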 The procedure, abridged: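 HCT-116 cells (4000/well) rested 5 h at 37C, then got DMSO compounds by pin tool (217-fold dilution) for 16 h at 37C, 5% CO2. After the bla read, CellTiter-Glo was added and luminescence read at 30 min, room temperature.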

Assay [3] concerns the target Cellular tumor antigen p53 (Homo sapiens) (UniProt P04637). Put plainly: TOX21_p53_BLA_p3_ratio: Tox21 HCT-116 p53 Agonism Beta-lactamase Assay, Ratio, Phase 3 (AID 2283596). The procedure, abridged: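 Cells were seeded at 4000/well, rested 5 h at 37C, then dosed with DMSO compound solutions (217-fold dilution) for 16 h. CCF4-AM substrate was loaded for 2 h at room temperature, and the 460/530 nm emission ratio was fitted for gain of signal versus DMSO.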

Assay [4] in a line: TOX21_p53_BLA_p4_viability: Viability Assessment in the Tox21 HCT-116 p53 Agonism Beta-lactamase Assay, Phase 4 (AID 2283597).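 Also: hits lower the luminescence signal meaning cytotoxicity.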 The procedure, abridged:
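Viability is taken as cellular ATP: after 16 h compound exposure of HCT116 cells and a 2 h room-temperature CCF4-AM substrate step, CellTiter-Glo reagent is added and luminescence is measured 30 min later.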

In assay [5] the target is Cellular tumor antigen p53 (Homo sapiens) (UniProt P04637). Nature of the assay: TOX21_p53_BLA_p5_ratio: Tox21 HCT-116 p53 Agonism Beta-lactamase Assay, Ratio, Phase 5 (AID 2283599). In outline: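 HCT-116 cells carrying a p53-inducible beta-lactamase reporter were seeded at 4000 cells/well and dosed after 5 h with compound in DMSO (217-fold dilution). After 16 h at 37C, CCF4-AM substrate was added for 2 h, and the 460/530 nm emission ratio was scored as gain-of-signal versus DMSO.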

A short description of assay [6]: TOX21_p53_BLA_p5_viability: Viability Assessment in the Tox21 HCT-116 p53 Agonism Beta-lactamase Assay, Phase 5 (AID 2283600). The procedure, abridged: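 Viability is taken from cellular ATP content, measured by luciferase luminescence in the same wells after the beta-lactamase ratio read. Cells are seeded at 4000 per well and exposed to DMSO-dissolved compounds, diluted 217-fold, for 16 h.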

The target of assay [7] is Cellular tumor antigen p53 (Homo sapiens) (UniProt P04637). Put plainly: TOX21_p53_BLA_p4_ratio: Tox21 HCT-116 p53 Agonism Beta-lactamase Assay, Ratio, Phase 4 (AID 2283601). The procedure, abridged:
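HCT116 cells carrying an inducible beta-lactamase reporter were plated at 4000 cells/well, rested 5 h, then exposed to compounds in DMSO (217-fold dilution) for 16 h at 37C. CCF4-AM substrate was loaded 2 h at room temperature; 460/530 nm emission ratio scored gain-of-signal versus DMSO.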

Cellular tumor antigen p53 (Homo sapiens), sequence (P04637 whole entry, looked up): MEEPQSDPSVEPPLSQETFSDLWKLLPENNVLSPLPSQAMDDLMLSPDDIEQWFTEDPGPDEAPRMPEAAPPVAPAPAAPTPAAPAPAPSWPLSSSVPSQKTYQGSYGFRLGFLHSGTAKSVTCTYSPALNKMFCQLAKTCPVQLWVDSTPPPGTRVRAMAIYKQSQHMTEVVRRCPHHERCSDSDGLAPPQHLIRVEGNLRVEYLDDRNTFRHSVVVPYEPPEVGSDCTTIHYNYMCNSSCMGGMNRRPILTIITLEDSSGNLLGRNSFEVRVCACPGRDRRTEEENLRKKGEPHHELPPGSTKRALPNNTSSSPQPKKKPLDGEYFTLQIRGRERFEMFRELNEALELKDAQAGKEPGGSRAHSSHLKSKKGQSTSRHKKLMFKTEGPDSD

Consider `O=[N+]([O-])c1c2ccccc2cc2ccccc12`, for which the result in assay [1], in assay [2], in assay [3], in assay [4], in assay [5] and in assay [6] was inactive. Further, the result in assay [7] was inactive.
As to `BrCc1ccc(Br)cc1`, the result in assay [1], in assay [2], in assay [5], in assay [6] and in assay [7] was inactive.
Take `O=C(CBr)c1ccc(O)cc1`: the outcome in assay [1], in assay [2], in assay [3], in assay [4], in assay [5] and in assay [6] was inactive. Also, the result in assay [7] was inactive.
For `C=CC(=O)OCC(COC(=O)C=C)(COC(=O)C=C)COC(=O)C=C`, the result in assay [1] and in assay [3] was inactive. The half-maximal activity concentration (AC50) is 57.9 µM (active) in assay [2], 13.3 µM (active) in assay [4], 21.3 µM (active) in assay [6] and 46.1 µM (active) in assay [7].
For `CN(N=O)C(N)=O`, the result in assay [1], in assay [2], in assay [3], in assay [5] and in assay [7] was inactive.
Consider `N#CCCC(Br)(C#N)CBr` (configuration not stated), for which the result in assay [1], in assay [2], in assay [4] and in assay [7] was inactive. Besides, the AC50 in assay [3] was 70.8 µM (active).
With `CC(C)[C@H](C(=O)OC(C#N)c1cccc(Oc2ccccc2)c1)c1ccc(OC(F)F)cc1` (some centres not stated), the result in assay [1], in assay [2], in assay [3], in assay [4], in assay [5] and in assay [6] was inactive. Further, the outcome in assay [7] was inactive.
Take `O=C(CCl)NCO`: the outcome in assay [1], in assay [4], in assay [5] and in assay [7] was inactive.
Regarding `Cc1cc(C(F)(C(F)(F)F)C(F)(F)F)ccc1NC(=O)c1cccc(I)c1C(=O)NC(C)(C)CS(C)(=O)=O`, the outcome in assay [1], in assay [3], in assay [4], in assay [5] and in assay [6] was inactive. Also, the half-maximal activity concentration (AC50) in assay [7] was 56.9 µM (active).
In the case of `CC(C)[N+](=O)[O-]`, the result in assay [1], in assay [3], in assay [4], in assay [6] and in assay [7] was inactive.
In the case of `Cc1cccc(N=Nc2ccc(N(C)C)cc2)c1`, the outcome in assay [1], in assay [3], in assay [4], in assay [5] and in assay [7] was inactive.
Regarding `Cc1cc(C(C)(C)c2ccc(O)c(C)c2)ccc1O`, the AC50 in assay [1] is 30.2 µM (active); in assay [7], 41.9 µM (active). For the same compound, the outcome in assay [3], in assay [4] and in assay [6] was inactive.
As to `O=NN1CCOCC1`, the result in assay [1], in assay [3], in assay [4] and in assay [7] was inactive.
With `Cc1cc(Cl)ccc1O`, the outcome in assay [1], in assay [3], in assay [4], in assay [5] and in assay [7] was inactive.
With `CC(O)(CS(=O)(=O)c1ccc(F)cc1)C(=O)Nc1ccc(C#N)c(C(F)(F)F)c1` (configuration not stated), the result in assay [1], in assay [3], in assay [4], in assay [5], in assay [6] and in assay [7] was inactive.
Consider `Cc1ccccc1OP(=O)(Oc1ccccc1C)Oc1ccccc1C`, for which the outcome in assay [1], in assay [3], in assay [4], in assay [5] and in assay [7] was inactive.
In the case of `c1csc(-c2ccc(-c3cccs3)s2)c1`, the half-maximal activity concentration (AC50) in assay [1] is 50.2 µM (active); in assay [3] it was 41.9 µM (active); in assay [5], 59.3 µM (active); in assay [7] it was 46.1 µM (active).
For `O=NN1CCCCCC1`, the result in assay [1], in assay [3] and in assay [7] was inactive.
Consider `CC(=O)CN(CC(C)=O)N=O`, for which the outcome in assay [1] and in assay [4] was inactive.
With `CCOP(=S)(OCC)OP(=S)(OCC)OCC`, the result in assay [1], in assay [3], in assay [4], in assay [5] and in assay [7] was inactive.
With `C[C@H]1C(=O)O[C@@H]2CCN3CC=C(COC(=O)[C@](C)(O)[C@]1(C)O)[C@H]23`, the outcome in assay [1], in assay [3], in assay [5], in assay [6] and in assay [7] was inactive.
For the compound `CCN(N=O)C(N)=O`, the result in assay [1], in assay [3], in assay [4], in assay [6] and in assay [7] was inactive.
With `C#C[C@]1(O)CC[C@H]2[C@@H]3CCC4=CC(=O)CC[C@]4(C)[C@H]3CC[C@@]21C`, the outcome in assay [1], in assay [3], in assay [4], in assay [5], in assay [6] and in assay [7] was inactive.
In the case of `COCCl`, the outcome in assay [1], in assay [3], in assay [4], in assay [6] and in assay [7] was inactive.
As to `CCCCC(CC)C(=O)Cl` (configuration not stated), the result in assay [1], in assay [3], in assay [5], in assay [6] and in assay [7] was inactive.
Regarding `CC(c1ccc(O)cc1)c1ccc(O)cc1`, the outcome in assay [1], in assay [3], in assay [5], in assay [6] and in assay [7] was inactive.
With `N#CS`, the outcome in assay [1], in assay [3], in assay [4], in assay [6] and in assay [7] was inactive.
Regarding `O=C(O)CC(O)(CC(=O)O)C(=O)O`, the outcome in assay [1], in assay [3], in assay [4], in assay [5], in assay [6] and in assay [7] was inactive.
As for `CC(C)(c1ccccc1)c1cc(-n2nc3ccccc3n2)c(O)c(C(C)(C)c2ccccc2)c1`, the result in assay [1], in assay [4], in assay [5] and in assay [7] was inactive.
On to `N#Cc1ccc(Cl)cc1`, for which the outcome in assay [1], in assay [4], in assay [5], in assay [6] and in assay [7] was inactive.
For `Nc1ccc(Br)cc1`, the outcome in assay [1], in assay [3], in assay [4], in assay [6] and in assay [7] was inactive.
In the case of `O=NN1CCCCCCC1`, the outcome in assay [1], in assay [3], in assay [4], in assay [6] and in assay [7] was inactive.
`N#CCC#N`: the outcome in assay [1], in assay [3], in assay [5], in assay [6] and in assay [7] was inactive.
For the compound `CC(C)[C@@H](Nc1ccc(C(F)(F)F)cc1Cl)C(=O)OC(C#N)c1cccc(Oc2ccccc2)c1` (some centres not stated), the result in assay [1], in assay [3], in assay [4] and in assay [6] was inactive.
As for `CCC[CH2][Sn]([Cl])([Cl])[CH2]CCC`, the concentration at half-maximal activity (AC50) in assay [1] was 1.59 µM (active) and 14.3 µM (active); in assay [3], 19.6 µM (active) and 20.1 µM (active); in assay [4], 2.06 µM (active) and 3.45 µM (active); in assay [5] it was 15 µM (active) and 20.4 µM (active); in assay [6] it was 2.75 µM (active) and 2.86 µM (active); in assay [7], 3.21 µM (active) and 13.9 µM (active).
`CCN(CC)C(=O)C(Cl)=C(C)OP(=O)(OC)OC`: the result in assay [1], in assay [3], in assay [4], in assay [6] and in assay [7] was inactive.
